Most compounds without a hit are left out; they make up all but 12% or so of the library.
G9a inh – qHTS Assay for Inhibitors of Histone Lysine Methyltransferase G9a | Histone-lysine N-methyltransferase EHMT2 (Homo sapiens), Q96KQ7 | G9a H3K9 monomethylation, AlphaScreen, 2 h | Potency, µM (top dose mostly 102 µM), without a hit: at the top dose activity, negative = inhibition, most hits filed as inhibitors | 350,000 tested, 8.8% active | AID 504332, 2011; also: % is scaled to controls: 0 for no effect and ±100 for the full control effect; nearly all actives have a fitted effect of over 75% in size
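AlphaScreen detection with an anti-monomethyl H3K9 antibody quantified product after a 2 h room-temperature reaction containing 500 nM biotinylated H3K9 peptide, 20 µM SAM and 20 nM enzyme, which had been preincubated 15 min with compound.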
PLK1 PBD block – qHTS for Inhibitors of PLK1-PDB (polo-like kinase 1 - polo-box domain): Primary Screen. Serine/threonine-protein kinase PLK1 (Homo sapiens), P53350. Plk1 PBD binding of FITC phosphopeptide, fluorescence polarization. Potency, µM, without a hit: max response, negative = inhibition, usual class: inhibitors. 360,000 tested, 2.8% active. AID 720504, 2013; also: series mostly up to about 57 µM; % is scaled to controls: 0 for no effect and ±100 for the full control effect; nearly all actives have a fitted effect of over 65% in size
Target sequence (P53350 whole entry, looked up, the tested form may be a part): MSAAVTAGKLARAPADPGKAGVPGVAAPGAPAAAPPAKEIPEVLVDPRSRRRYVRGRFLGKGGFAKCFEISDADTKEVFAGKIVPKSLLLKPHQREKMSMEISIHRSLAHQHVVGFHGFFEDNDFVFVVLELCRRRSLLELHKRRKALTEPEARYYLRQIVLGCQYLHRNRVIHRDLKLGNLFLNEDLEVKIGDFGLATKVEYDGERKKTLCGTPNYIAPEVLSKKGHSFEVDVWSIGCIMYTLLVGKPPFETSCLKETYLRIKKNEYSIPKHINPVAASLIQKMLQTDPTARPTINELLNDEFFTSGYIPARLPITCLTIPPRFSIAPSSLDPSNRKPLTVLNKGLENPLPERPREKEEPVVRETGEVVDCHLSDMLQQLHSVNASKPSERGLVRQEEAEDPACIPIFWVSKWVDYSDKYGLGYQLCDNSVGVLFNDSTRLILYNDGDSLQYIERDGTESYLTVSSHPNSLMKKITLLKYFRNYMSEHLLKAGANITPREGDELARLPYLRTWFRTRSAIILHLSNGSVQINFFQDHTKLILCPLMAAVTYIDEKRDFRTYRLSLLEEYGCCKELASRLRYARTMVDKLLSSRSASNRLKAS
Sfp inh – qHTS Assay for Inhibitors of Bacillus subtilis Sfp phosphopantetheinyl transferase (PPTase). 4'-phosphopantetheinyl transferase ffp (Bacillus subtilis), Q9F4F7. 310,000 tested, 3.5% active. Biochemical Sfp PPTase activity, qHTS. Potency, µM, inactives show largest response in the series, negative = inhibition, most hits filed as inhibitors;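 also: the enzyme is Sfp with the accession as filed and its product quenches rhodamine fluorescence; 0% = enzyme reaction without inhibitor and -100% = no enzyme wells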
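Fluorescence-quenching assay: 15 nM Sfp-PPTase preincubated 15 min at room temperature with compound, then 5 uM rhodamine-CoA and 12.5 uM BHQ-2-labelled YbbR peptide added. Fluorescence (ex 525/em 598 nm) read at start and after 30 min; difference gives rate.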
HP1b binding inh – HTS for Inhibitors of HP1-beta Chromodomain Interactions with Methylated Histone Tails | Chromobox protein homolog 1 (Homo sapiens), P83916 | AlphaScreen HP1-beta / biotin-H3K9me3 peptide binding | Potency, µM (highest dose often 114 µM), inactives show at the top dose activity change, negative = inhibition, most hits filed as inhibitors | 390,000 tested, 0.56% active; also: nearly all actives have a fitted effect of over 70% in size
Target sequence (P83916 whole entry, looked up): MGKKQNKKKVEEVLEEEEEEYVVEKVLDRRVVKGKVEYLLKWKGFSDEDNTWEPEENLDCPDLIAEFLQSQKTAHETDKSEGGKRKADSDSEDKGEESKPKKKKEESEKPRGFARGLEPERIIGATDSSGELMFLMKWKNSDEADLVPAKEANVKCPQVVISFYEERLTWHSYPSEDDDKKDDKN
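AlphaScreen: HP1-beta (50 nM) preformed 30 min with biotin-H3(1-18)K9me3 peptide (50 nM) in PBS pH 7.4, 0.01% Tween-20. Compound added for 30 min at RT, then streptavidin donor/nickel chelate acceptor beads (10 ug/mL) for 30 min.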
BAZ2B block – qHTS Assay for Inhibitors of BAZ2B; Bromodomain adjacent to zinc finger domain protein 2B (Homo sapiens), Q9UIF8; AlphaScreen BAZ2B-H3K14Ac peptide displacement; Potency, µM (highest dose often 114 µM), inactives show at the top dose activity change, negative = inhibition, hits mostly inhibitors; 360,000 tested, 4.4% active; AID 504333, 2011; also: % is scaled to controls: 0 for no effect and ±100 for the full control effect; nearly all actives have a fitted effect of over 60% in size
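Multi-concentration screen (max 110 uM) measuring displacement of acetylated histone H3 peptide from BAZ2B by AlphaScreen, using 50 nM protein, 50 nM peptide and 10 ug/mL streptavidin donor plus Ni-chelate acceptor beads.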
JMJD2A Tudor inh – qHTS Assay for Inhibitors of JMJD2A-Tudor Domain. Lysine-specific demethylase 4A (Homo sapiens), O75164. AlphaScreen JMJD2A-Tudor / H3K4me3 peptide binding. Potency, µM (titrated, usually from 114 µM), for inactives: at the highest dose activity change, negative = inhibition, hits mostly inhibitors. 390,000 tested, 4.4% active; also: % is scaled to controls: 0 for no effect and ±100 for the full control effect; nearly all actives have a fitted effect of over 50% in size
Active calls of the source: *; [ ] = remark or other dose. Calls follow the shape of the dose curve; as a rule, active = well fitted curve in the direction sought with a large enough effect; inconclusive = small, poorly fitted or top-dose-only effect, or another doubt; inactive = no such curve, though single readings can be large; an effect the other way counts as inactive or inconclusive. Potency is read from the fitted curve at half-maximal effect.

What do the screens show for `O=C(Nc1cccc2ncccc12)c1ccc(Cl)cc1`?
G9a inh: 7.08µM*; PLK1 PBD block: -12.9%; Sfp inh: -2.7%; HP1b binding inh: inconclusive; BAZ2B block: 11.2µM*; JMJD2A Tudor inh: 3.16µM*

Results for COc1ccc(N(Cc2cccs2)C(=O)c2ccco2)cc1 ?
G9a inh: 2.9%[59 µM]; HP1b binding inh: 38.4%; BAZ2B block: -10.1%; JMJD2A Tudor inh: 0.3%

Results for O=C1CC(c2ccccc2)CC(=O)C1CS(=O)(=O)c1ccccc1 (configuration not stated) ?
G9a inh: 3.16µM*; PLK1 PBD block: -25.4%; Sfp inh: -51.4%; HP1b binding inh: 44.8%; BAZ2B block: -32.2%; JMJD2A Tudor inh: -20.1%

How did COc1ccc(-c2nc(N)n(C(=O)c3cccs3)n2)cc1 do in these assays?
G9a inh: -3.3%[59 µM]; PLK1 PBD block: -1.6%; Sfp inh: -1.0%; HP1b binding inh: 11.6%; BAZ2B block: -9.5%; JMJD2A Tudor inh: 89.1µM*

What do the screens show for `Cc1ccccc1C(=O)c1c[nH]c(C(=O)NCc2cccs2)c1`?
G9a inh: -6.1%[12.7 µM]; PLK1 PBD block: 26.7µM*; Sfp inh: 2.9%; HP1b binding inh: -2.4%; BAZ2B block: inconclusive; JMJD2A Tudor inh: -24.7%[11.4 µM]

Results for Cc1ccc(OCC(O)CN2CCN(Cc3ccc4c(c3)OCO4)CC2)cc1C (configuration not stated) ?
G9a inh: -15.2%[59 µM]; PLK1 PBD block: -1.9%; Sfp inh: -5.0%; HP1b binding inh: 8.6%; BAZ2B block: inconclusive; JMJD2A Tudor inh: -20.7%

How did O=C(O)c1cccc(Nc2cc(Cl)c3nonc3c2[N+](=O)[O-])c1 do in these assays?
G9a inh: 31.6µM*; PLK1 PBD block: 11.9µM*; Sfp inh: -64.9%; HP1b binding inh: 39.0%; BAZ2B block: -16.5%; JMJD2A Tudor inh: -11.5%

Results for Cn1c(CC(=O)Nc2ccccc2)n[nH]c1=S ?
G9a inh: 14.1%; PLK1 PBD block: -9.5%; Sfp inh: 6.7%; HP1b binding inh: 25.0%; BAZ2B block: -12.2%; JMJD2A Tudor inh: 5.01µM*

What do the screens show for `CCOCc1nnc(NC(=O)COc2ccc3c(c2)OCO3)s1`?
G9a inh: inconclusive; PLK1 PBD block: -29.3%; Sfp inh: -7.7%; HP1b binding inh: -25.7%; BAZ2B block: -24.3%; JMJD2A Tudor inh: -29.7%

Results for CCN(Cc1ccccc1)C(=O)Cn1c(=O)cc(C)c2c(C)nn(-c3cccc(F)c3)c21 ?
G9a inh: 19.3%[59 µM]; HP1b binding inh: 23.4%; BAZ2B block: -0.3%; JMJD2A Tudor inh: -5.0%

What do the screens show for `O=C(CO/N=C/c1cccc([N+](=O)[O-])c1)Nc1ccc2ccccc2c1`?
G9a inh: 0.891µM*; PLK1 PBD block: -2.3%; Sfp inh: inconclusive; HP1b binding inh: 5.7%; BAZ2B block: inconclusive; JMJD2A Tudor inh: -25.7%

Results for O=C(O)c1ccc(-c2ccccc2)[nH]c1=O ?
G9a inh: 56.2µM*; PLK1 PBD block: 23.8µM*; Sfp inh: 3.1%; HP1b binding inh: 5.2%; BAZ2B block: -32.9%; JMJD2A Tudor inh: -16.9%[11.4 µM]

How did CCOC(=O)c1nn(-c2ccc(F)cc2)c2c1CC/C2=C/c1ccccc1 do in these assays?
G9a inh: 70.8µM*; PLK1 PBD block: -7.7%; Sfp inh: -0.1%; HP1b binding inh: 38.5%; BAZ2B block: -0.8%; JMJD2A Tudor inh: -6.5%

How did CCCCNC(=O)C(CC)(ONc1ccccc1C(F)(F)F)c1ccccc1 (configuration not stated) do in these assays?
G9a inh: 13.5%[2.33 µM]; PLK1 PBD block: -7.9%; HP1b binding inh: 35.8%; BAZ2B block: inconclusive; JMJD2A Tudor inh: -28.1%

What do the screens show for `Cc1cc2oc(C(=O)Nc3sc4c(c3C(=O)NCc3ccco3)CCC4)cc(=O)c2cc1C`?
G9a inh: 7.7%[59 µM]; HP1b binding inh: 18.4%; BAZ2B block: -20.1%; JMJD2A Tudor inh: -22.2%

How did COC(=O)[C@@H]1C[C@@]2(O)[C@H](O)[C@H](O)[C@H](O)C[C@H]2N1Cc1c(F)cccc1Cl do in these assays?
Sfp inh: 10.2%

What do the screens show for `COc1ccc(-c2nnc(NC(=O)c3ccc(S(=O)(=O)N4COCC4(C)C)cc3)o2)cc1`?
G9a inh: 16.3%[2.33 µM]; PLK1 PBD block: inconclusive; Sfp inh: 28.0%; HP1b binding inh: -13.1%; BAZ2B block: 56.2µM*; JMJD2A Tudor inh: 3.1%[11.4 µM]

Results for Oc1ccc(-c2n[nH]c(=S)n2-c2ccc3c(c2)OCCO3)cc1 ?
G9a inh: 0.708µM*; PLK1 PBD block: inconclusive; Sfp inh: 79.4µM*; HP1b binding inh: -16.4%; BAZ2B block: inconclusive; JMJD2A Tudor inh: inconclusive

How did COc1ccc(/C=C2\C(=O)NC(=S)N2C(=O)c2ccc(C)cc2)cc1 do in these assays?
G9a inh: inconclusive; PLK1 PBD block: -17.6%; Sfp inh: inconclusive; HP1b binding inh: -23.5%; BAZ2B block: 50.1µM*; JMJD2A Tudor inh: 56.2µM*

Results for O=C(CN1CCN(c2ccc(O)cc2)CC1)N1CCc2ccccc21 ?
G9a inh: 10µM*; PLK1 PBD block: -1.3%; Sfp inh: 39.8µM*; HP1b binding inh: inconclusive; BAZ2B block: -36.6%; JMJD2A Tudor inh: 79.4µM*

What do the screens show for `Cc1c(Br)c(=O)oc2c(Br)c(O)ccc12`?
G9a inh: -46.8%; PLK1 PBD block: -2.6%; Sfp inh: -2.2%; HP1b binding inh: 7.4%; BAZ2B block: -3.3%; JMJD2A Tudor inh: -8.3%

What do the screens show for `CCC(C(=O)NCCCN1CC(C)CC(C)C1)n1ncn2c(cc3occc32)c1=O` (configuration not stated)?
G9a inh: 11.1%[59 µM]; PLK1 PBD block: -8.3%; Sfp inh: 11.0%; HP1b binding inh: 27.1%; BAZ2B block: 14.3%; JMJD2A Tudor inh: -10.4%

Results for O=C(N/N=C\c1ccc(Oc2ccccc2)cc1)c1csnn1 ?
G9a inh: 0.891µM*; PLK1 PBD block: -1.5%; Sfp inh: -82.8%; HP1b binding inh: 42.3%; BAZ2B block: 0.5%; JMJD2A Tudor inh: -17.4%

How did CC1CC=CC2C1C(=O)N(Cc1ccccc1)C2c1ccc(-c2ccc(F)cc2)cc1F (configuration not stated) do in these assays?
Sfp inh: inconclusive; HP1b binding inh: 31.9%; JMJD2A Tudor inh: 1.4%

Results for Cc1ccc(CNc2nc(-c3cccnc3)nc3ccccc23)cc1 ?
G9a inh: -44.9%; PLK1 PBD block: 2.3%; Sfp inh: 89.1µM*; HP1b binding inh: 31.7%; BAZ2B block: -14.6%; JMJD2A Tudor inh: -21.4%

What do the screens show for `C/C(CC(=O)Nc1ccc(N(C)C)cc1)=N\NC(=O)c1ccccc1O`?
G9a inh: 50.1µM*; PLK1 PBD block: 0.9%; Sfp inh: 0.9%; HP1b binding inh: -18.2%; BAZ2B block: 35.5µM*; JMJD2A Tudor inh: 56.2µM*

Results for COc1cc(OC)c2c(-c3ccccc3)cc(=O)oc2c1C(CC(=O)N1CCOCC1)c1ccc(N(C)C)cc1 (configuration not stated) ?
G9a inh: -5.8%[12.7 µM]; PLK1 PBD block: -10.3%; Sfp inh: -0.5%; HP1b binding inh: inconclusive; BAZ2B block: 35.5µM*; JMJD2A Tudor inh: 31.6µM*
